Here are results for 37 compounds from PubChem BioAssay (NCI).

About 79,000 compounds went through this panel and 15% of them were active in at least one assay; those are over-represented in the sample as a whole. A number with no mark means an inactive call. Calls of active or inactive are those of the source. No stated cut-off is given here; in the data, active means growth inhibition above about 70%; inactive means the rest.

The first test in a line: NCI Yeast Anticancer Drug Screen. Data for the mlh1 rad18 strain (AID 175). As to conditions: S. cerevisiae mlh1 rad18 strain growth inhibition; at 50.0 µM (retest, dose inferred, filed as 5.0); stronger effect = higher value. In outline: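 Cells of a genetically altered yeast strain, deficient in DNA damage repair, were treated with compound. Their growth was then compared with that of vehicle-treated cultures to give inhibition.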
`C/C(=N\NC(=S)SCc1ccccc1)c1ccccn1`: the growth inhibition is 95% (active).
The same measure, in the same setting: the result for `CC[C@@]1(O)C(=O)OCc2c1cc1n(c2=O)Cc2cc3c(N)cccc3nc2-1` reads 1%; that for `CN(C)c1ccc(Sc2ccc3nc(N)nc(N)c3c2)cc1`, 34%.
The same measure, in the same setting: the result for `CC(=O)OCCOCNC(=S)N/N=C(\C)c1cnccn1` reads -7%; that for `COc1ccc(C2c3cc4c(cc3OC(C)(O)C2C)OCO4)c(OC)c1` (centres undefined), 81% (active).
As for `COc1cc(C2SCC(=O)N2c2ccc(-c3ccc(-n4c(-c5ccccc5)nc5ccccc5c4=O)cc3)cc2)cc(OC)c1OC` (centres undefined), the growth inhibition was 37%.
`COc1ccc(Br)c(C(=O)Sc2nnnn2-c2cccc(Cl)c2)c1`: the growth inhibition is 67%.
Turning to `O=C(NNc1ccnc2cc(Cl)ccc12)/C(=C\c1ccccc1Cl)NC(=O)c1ccccc1`, the growth inhibition is 7%.
As to `CSC(=S)Nc1cccc(C)n1`, the growth inhibition was 99% (active).
Same read-out and setting: the result for `O=C(/C=C\c1ccc(Cl)cc1Cl)c1cccs1` reads 88% (active); that for `COc1ccc(-c2cn(-c3ccc(I)cc3)c3ncnc(N)c23)cc1`, -17%; that for `CN(C)c1ccc(C(C#N)=C(C#N)C#N)cc1`, 76% (active).
On the same count and under the same terms, the result for `COc1cc(/C=C2\CCc3ccccc3C2=O)cc(OC)c1OC` reads 0%; that for `CC(C)/C(Cl)=N\OC(=O)Nc1cccc(Cl)c1`, 22%.
On the same count and under the same terms, the result for `CC1(C)[C@@H]2CC[C@]1(C)[C@H](OC(=O)CSC#N)C2` reads 98% (active).
Consider `NNC(=O)CCc1ccc2ccc3ccccc3c2c1`, for which the growth inhibition is 22%.
As for `C=CC(C)(O)CCC1C(=C)C(O)CC2C(C)(C)CCCC12C` (centres undefined), the growth inhibition was 45%.
On the same count and under the same terms, the result for `S=C(Nc1ccc(Cl)c(Cl)c1)SCc1ccc2c(c1)OCO2` reads 97% (active); that for `COc1cc(C2C3=C(COC3=O)Oc3cc4c(cc32)OCO4)ccc1O` (centres undefined), 45%.
Consider `S=C(Nc1ccc(Cl)cc1)SC1CCCCC1`, for which the growth inhibition was 91% (active).
Take `Nc1nc(-c2cccnc2)cc(-c2cc(-c3cccnc3)nc(N)n2)n1`: the growth inhibition is 10%.
The same measure, in the same setting: the result for `COC1=CC(=O)C2C(C1=O)C(c1ccc(Cl)cc1)[C@@H]2C` (some centres undefined) reads 98% (active); that for `c1ccc(-c2nc3cccnc3s2)cc1`, 1%; that for `O=[N+]([O-])c1cc(CCl)ccc1CCl`, 99% (active).
Still for that read-out and setting: the result for `COc1ccc(/C=C2\SC(=S)N(/C=C/c3nc4ccccc4[nH]c3=O)C2=O)cc1OC` reads 33%.
Same read-out and setting: the result for `CCCN(CCC)CC(O)c1cc(-c2ccc(Cl)cc2)nc2c(C)c(Cl)ccc12` (centres undefined) reads 96% (active).
In the case of `O=C(Nc1ccccc1)OCCc1ccc(Cl)c(Cl)c1`, the growth inhibition was 60%.
Same read-out and setting: the result for `C#CCCCc1ccccc1` reads 70% (active).
Same read-out and setting: the result for `CC(=O)Cc1ccc[cH-]1.[Fe+2].c1cc[cH-]c1` reads 68%.
Still for that read-out and setting: the result for `Cc1cc(I)ccc1N` reads 73% (active).
On to `FC(F)(F)c1cc(NC(=S)N2c3ccccc3-n3cccc3C2c2cccnc2)cc(C(F)(F)F)c1` (centres undefined), for which the growth inhibition was 69%.
The same measure, in the same setting: the result for `CC(C)(CN1CCCCC1)C(=O)CC(SCCS(=O)(=O)O)c1ccc(Br)cc1` (centres undefined) reads 21%; that for `C[Si](C)(C)CNC(=O)OCc1ccccc1`, -1%; that for `CC(C(=O)N1C(=O)N(C(=O)[C@H](C)C(O)c2ccccc2)[C@H](c2ccccc2)[C@H]1c1ccccc1)[C@@H](O)c1ccccc1` (some centres undefined), 37%.
Consider `Oc1cccc2c(Cl)ccnc12`, for which the growth inhibition was 99% (active).
The same measure, in the same setting: the result for `O=C1C=CC(=C(c2ccccc2)c2ccccc2)c2ccccc21` reads 92% (active); that for `S=C(S)NN1CCOCC1`, 92% (active).

Staying with this test, now noted: S. cerevisiae mlh1 rad18 strain growth inhibition; at 50.0 µM; stronger effect = higher value.
With `C/C(=N\NC(=S)SCc1ccccc1)c1ccccn1`, the growth inhibition was 87.5% (active).
Consider `CC[C@@]1(O)C(=O)OCc2c1cc1n(c2=O)Cc2cc3c(N)cccc3nc2-1`, for which the growth inhibition is 5.1%.
For the compound `CN(C)c1ccc(Sc2ccc3nc(N)nc(N)c3c2)cc1`, the growth inhibition is 51.8%.
The same measure, in the same setting: the result for `CC(=O)OCCOCNC(=S)N/N=C(\C)c1cnccn1` reads 62.4%; that for `COc1ccc(C2c3cc4c(cc3OC(C)(O)C2C)OCO4)c(OC)c1` (centres undefined), 93.5% (active); that for `COc1cc(C2SCC(=O)N2c2ccc(-c3ccc(-n4c(-c5ccccc5)nc5ccccc5c4=O)cc3)cc2)cc(OC)c1OC` (centres undefined), 19.4%.
For the compound `COc1ccc(Br)c(C(=O)Sc2nnnn2-c2cccc(Cl)c2)c1`, the growth inhibition is 85% (active).
Consider `O=C(NNc1ccnc2cc(Cl)ccc12)/C(=C\c1ccccc1Cl)NC(=O)c1ccccc1`, for which the growth inhibition was 90.1% (active).
On the same count and under the same terms, the result for `CSC(=S)Nc1cccc(C)n1` reads 70.1% (active); that for `O=C(/C=C\c1ccc(Cl)cc1Cl)c1cccs1`, 1.1%; that for `COc1ccc(-c2cn(-c3ccc(I)cc3)c3ncnc(N)c23)cc1`, 14.2%.
On the same count and under the same terms, the result for `CN(C)c1ccc(C(C#N)=C(C#N)C#N)cc1` reads 89.6% (active); that for `COc1cc(/C=C2\CCc3ccccc3C2=O)cc(OC)c1OC`, 33.5%; that for `CC(C)/C(Cl)=N\OC(=O)Nc1cccc(Cl)c1`, 77.5% (active).
On to `CC1(C)[C@@H]2CC[C@]1(C)[C@H](OC(=O)CSC#N)C2`, for which the growth inhibition was 98.8% (active).
Same read-out and setting: the result for `NNC(=O)CCc1ccc2ccc3ccccc3c2c1` reads 71.3% (active); that for `C=CC(C)(O)CCC1C(=C)C(O)CC2C(C)(C)CCCC12C` (centres undefined), 63.9%; that for `S=C(Nc1ccc(Cl)c(Cl)c1)SCc1ccc2c(c1)OCO2`, 88.7% (active).
On the same count and under the same terms, the result for `COc1cc(C2C3=C(COC3=O)Oc3cc4c(cc32)OCO4)ccc1O` (centres undefined) reads 78% (active); that for `S=C(Nc1ccc(Cl)cc1)SC1CCCCC1`, 91.8% (active); that for `Nc1nc(-c2cccnc2)cc(-c2cc(-c3cccnc3)nc(N)n2)n1`, 28.6%.
On the same count and under the same terms, the result for `COC1=CC(=O)C2C(C1=O)C(c1ccc(Cl)cc1)[C@@H]2C` (some centres undefined) reads 90.5% (active); that for `c1ccc(-c2nc3cccnc3s2)cc1`, -4.1%; that for `O=[N+]([O-])c1cc(CCl)ccc1CCl`, 99% (active).
`COc1ccc(/C=C2\SC(=S)N(/C=C/c3nc4ccccc4[nH]c3=O)C2=O)cc1OC`: the growth inhibition was 61.6%.
On the same count and under the same terms, the result for `CCCN(CCC)CC(O)c1cc(-c2ccc(Cl)cc2)nc2c(C)c(Cl)ccc12` (centres undefined) reads 98.7% (active); that for `O=C(Nc1ccccc1)OCCc1ccc(Cl)c(Cl)c1`, 58.9%; that for `C#CCCCc1ccccc1`, 26.7%.
Same read-out and setting: the result for `CC(=O)Cc1ccc[cH-]1.[Fe+2].c1cc[cH-]c1` reads 92.7% (active).
Same read-out and setting: the result for `Cc1cc(I)ccc1N` reads 85.6% (active); that for `FC(F)(F)c1cc(NC(=S)N2c3ccccc3-n3cccc3C2c2cccnc2)cc(C(F)(F)F)c1` (centres undefined), 70.7% (active).
As for `CC(C)(CN1CCCCC1)C(=O)CC(SCCS(=O)(=O)O)c1ccc(Br)cc1` (centres undefined), the growth inhibition is 65.2%.
Still for that read-out and setting: the result for `C[Si](C)(C)CNC(=O)OCc1ccccc1` reads 7.5%.
Same read-out and setting: the result for `CC(C(=O)N1C(=O)N(C(=O)[C@H](C)C(O)c2ccccc2)[C@H](c2ccccc2)[C@H]1c1ccccc1)[C@@H](O)c1ccccc1` (some centres undefined) reads 82.2% (active); that for `Oc1cccc2c(Cl)ccnc12`, 91% (active); that for `O=C1C=CC(=C(c2ccccc2)c2ccccc2)c2ccccc21`, 13.2%.
The same measure, in the same setting: the result for `S=C(S)NN1CCOCC1` reads 86.8% (active).
